ssDAF-12 act = S. stercoralis DAF-12 activation, primary screen | HEK293 ssDAF-12/GRIP1 lit1-tk-luc reporter, luminescence; % of 3 µM dafachronic acid response | activation, % at 6.8 µM | hit rate 1% among 370,000;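 active means activation above the mean over all tested compounds plus 3 SD, cut at about 0.9% in these data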;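 further: 0% = DMSO-only wells and 100% = 3 µM delta7-dafachronic acid wells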
DAX1 inh-1 = inhibits human nuclear receptor DAX1; HEK293 Gal4-DAX1 luciferase reporter, luminescence; inhibition, % at 6.75 µM; hit rate 0.99% among 340,000; P51843;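 active means inhibition above the mean over all tested compounds plus 3 SD, cut at about 4.2% in these data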;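 further: 0% = DAX1-transfected cells with DMSO and 100% = empty-vector control cells with DMSO; inhibition shows as a rise in luminescence from relieved DAX1 repression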
Target sequence (P51843 207-470 limits assumed): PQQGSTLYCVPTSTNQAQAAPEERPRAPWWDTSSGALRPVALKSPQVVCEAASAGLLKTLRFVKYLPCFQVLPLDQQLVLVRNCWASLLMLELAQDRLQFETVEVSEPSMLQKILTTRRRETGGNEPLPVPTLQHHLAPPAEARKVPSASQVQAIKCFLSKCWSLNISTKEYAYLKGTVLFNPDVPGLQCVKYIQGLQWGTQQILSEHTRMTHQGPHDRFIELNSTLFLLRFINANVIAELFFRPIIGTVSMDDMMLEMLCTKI
hcDAF12 agonist = H. contortus DAF-12 activation, primary screen. HEK293 hcDAF-12 lit1-tk-luc reporter, luminescence; 0% DMSO, 100% Δ7-dafachronic acid. hit rate 1.4% among 370,000. AID 652067. activation, % at 6.8 µM;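 active means activation above the mean of all tested compounds plus 3 SD, cut at about 5.5% in these data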;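 further: 100% = response to 3 µM Δ7-dafachronic acid high control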
DAX1 inh-2 = DAX1 (NR0B1) inhibition, primary screen. inhibition, % at 6.8 µM. HEK293T StAR-luciferase reporter, SF-1/DAX-1 repression relief. hit rate 1.1% among 370,000. AID 652010;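 active means inhibition above the mean over all tested compounds plus 3 SD, cut at about 3.6% in these data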;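 further: 0% = DAX-1 cells with DMSO and 100% = cells lacking DAX-1 with DMSO; higher inhibition means more luminescence from relief of DAX-1 repression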
hgDAF-12 ag = activates the H. glycines DAF-12 receptor ligand-binding domain; HEK293 GAL4-hgDAF12 UAS-luciferase reporter, agonist luminescence; normalized to butyrate control; activation, % at 6.8 µM; hit rate 1.8% among 370,000;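 active means activation above a cutoff set at the mean of all screened compounds plus 3 SD, cut at about 10% in these data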;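 further: 0% = DMSO wells and 100% = sodium butyrate wells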
GAA850 FXN act = activators of GAA850 frataxin (FXN) promoter | HEK293 lucGAA850 FXN promoter luciferase reporter, 24 h; percent of 10 µM SAHA response | hit rate 0.56% among 360,000 | AID 540364 | activation, % at 6 µM;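 active means activation above the average of all compounds screened plus 3 SD, cutoff fixed separately per campaign, cut at about 7.5% in these data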;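 further: 0% = DMSO wells and 100% = 10 µM SAHA wells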
GAA30 FXN cntr = counter-screen for GAA850 frataxin promoter activators: GAA30 promoter activation. shares compounds with GAA850 FXN act. AID 588350. activation, % at 6 µM. HEK293 lucGAA30 FXN promoter luciferase, 24 h; DMSO = 0%, 5 µM ipriflavone = 100%. hit rate 66% among 1,900;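 active means mean activation above the mean of solvent-only control wells plus 3 SD, cut at about 22% in these data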;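 further: counterscreen of GAA850 promoter hits where activity marks nonselective or luminescence artifacts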
GAA850 confirm = GAA850 FXN promoter activation confirmation. shares compounds with GAA850 FXN act. HEK293 lucGAA850 FXN promoter luciferase reporter, 24 h; 100% = activation by SAHA. activation, % at 6 µM. hit rate 86% among 1,900. AID 588351;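 active means mean activation above a set limit taken from the primary screen, cut at about 8% in these data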;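 further: 0% = DMSO wells and 100% = 10 µM SAHA wells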
DAX1 conf = confirmation of human DAX1 (NR0B1) inhibitors; shares compounds with DAX1 inh-2; hit rate 87% among 2,400; HEK293T StAR-promoter luciferase reporter, SF-1/DAX-1 repression; inhibition, % at 6.8 µM;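 active means inhibition above the average of every tested compound plus 3 SD, cut at about 3.8% in these data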;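 further: 0% = DAX-1 cells with DMSO and 100% = no DAX-1 control cells with DMSO; active compounds raise luminescence by relieving repression of the StAR reporter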
Target sequence (P51843 whole entry, looked up): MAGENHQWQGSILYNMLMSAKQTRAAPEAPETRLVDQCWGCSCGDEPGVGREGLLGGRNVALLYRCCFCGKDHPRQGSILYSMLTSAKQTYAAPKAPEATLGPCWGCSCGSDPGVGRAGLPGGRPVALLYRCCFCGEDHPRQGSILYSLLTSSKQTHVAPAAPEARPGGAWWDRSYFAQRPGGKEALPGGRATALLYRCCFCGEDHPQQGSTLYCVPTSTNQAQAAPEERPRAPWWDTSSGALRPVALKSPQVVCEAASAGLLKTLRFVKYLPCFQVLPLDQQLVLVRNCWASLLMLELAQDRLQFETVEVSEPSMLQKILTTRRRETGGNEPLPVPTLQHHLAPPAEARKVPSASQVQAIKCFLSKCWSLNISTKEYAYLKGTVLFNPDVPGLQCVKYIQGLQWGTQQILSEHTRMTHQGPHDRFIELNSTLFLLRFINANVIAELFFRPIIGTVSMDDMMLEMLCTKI
SF1 mutant ctr = counter-screen for DAX1 inhibitors: nonselective inhibitors with SF-1 AF2 mutant. shares compounds with DAX1 inh-2. HEK293 StAR-luciferase, luminescence. inhibition, % at 6.8 µM. hit rate 78% among 2,400. AID 652136;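 active means inhibition above the mean of all tested compounds plus 3 SD, cut at about 3% in these data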;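 further: 0% = DAX-1 transfected cells with DMSO and 100% = cells without DAX-1 with DMSO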
LXR ag = activates human LXR-beta, counter-screen for hcDAF-12 agonists | shares compounds with hcDAF12 agonist | HEK293 Gal4-LXR tk-luc reporter, luminescence, 24 h; normalized: DMSO 0%, positive control 100% | activation, % at 6.8 µM | 3,400 tested, under 10 active | AID 743027;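 active means mean percent activation of the reporter above a cutoff set as the average over tested compounds plus their standard deviation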
hcDAF12 conf = confirmation of H. contortus DAF-12 agonists; activation, % at 6.8 µM; AID 743032; hit rate 61% among 3,400; HEK293 hcDAF-12 lit1-tk-luc reporter, luminescence; % of Δ7-dafachronic acid response; shares compounds with hcDAF12 agonist;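 active means mean activation across triplicate tests above the threshold derived from the earlier primary screen, cut at about 5.5% in these data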;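 further: 0% = DMSO only wells and 100% = 3 µM Δ7-dafachronic acid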
hgDAF12 ag = confirmation of H. glycines DAF-12 agonists | activation, % at 6.8 µM | hit rate 80% among 3,300 | shares compounds with hgDAF-12 ag | HEK293 GAL4-hgDAF12 luciferase reporter, agonist mode; percent of butyrate response | AID 743050;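 active means mean activation over triplicate wells above the hit cutoff derived from the earlier primary screen, cut at about 11% in these data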;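 further: 0% = DMSO low control and 100% = 2 mM sodium butyrate high control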
LXRb DAF12 ctr = LXR-beta agonism as DAF-12 counter-screen; shares compounds with hgDAF-12 ag; HEK293 Gal4-LXR luciferase reporter, 24 h; activation, % at 6.8 µM; 3,300 tested, under 10 active; AID 743051;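 active means mean activation of the triplicate above a set limit carried over from the primary screen, none filed active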
* = called active by the depositor; . = no result given. This is a sample that favours compounds with a hit; in the whole collection about 4.5% have one here.

SMILES	ssDAF-12 act	DAX1 inh-1	hcDAF12 agonist	DAX1 inh-2	hgDAF-12 ag	GAA850 FXN act	GAA30 FXN cntr	GAA850 confirm	hgDAF12 ag	LXRb DAF12 ctr	others
O=C(CCn1nnc(-c2cccs2)n1)N1CCCC1	-1	.	-1	1	1	.	.	.	.	.
CCCOc1ccc(-c2c(=O)n(O)c3ccccc3[n+]2[O-])cc1	-1	3	6.2*	4.5*	20*	11*	95*	31*	13*	0
Cc1ccnc(NC(=O)CNC(=O)c2cccs2)c1	-1	4	-1	0	2	2	.	.	.	.
O=C(COC(=O)c1cc(=O)[nH]c2ccccc12)NCc1ccccc1	-1	0	-2	0	-2	2	.	.	.	.
Cc1cccc(C)c1NC(=O)C1(C)CCC(=O)N1CCCn1ccnc1 (stereo unspecified)	0	.	0	-1	4	.	.	.	.	.
CC(C)n1c(=N)c(C(=O)NCCc2ccccc2)cc2c(=O)n3ccccc3nc21	-1	-1	2	0	6	-1	.	.	.	.
COc1cccc(/C=N/Nc2ccc([N+](=O)[O-])cc2)c1O	1	2	7.3*	1	25*	8.1*	106*	35*	21*	1	LXR ag=2;hcDAF12 conf=7.2*
O=C(NCc1cccs1)c1cc(-c2ccc(O)cc2)on1	-1	5.7*	4	3	15*	8.9*	103*	32*	18*	1
COc1cccc(C(=O)Nc2cc3c(cc2Cl)OCCCO3)c1	0	2	2	4	14*	7.9*	101*	32*	14*	0
CCC(=O)Nc1cccc(NC(=S)NC(=O)c2cc3ccccc3o2)c1	1	2	5	2	16*	8.0*	106*	34*	22*	1
Cc1c(C(=O)Nc2ccccc2)csc1-c1ccccc1	1.7*	0	8.1*	6.0*	20*	8.5*	113*	29*	25*	1	DAX1 conf=16*;SF1 mutant ctr=5.6*;LXR ag=2;hcDAF12 conf=6.5*
N#CC(=C1CCCC1)c1nc(-c2ccccc2)cs1	1.7*	5.2*	7.5*	2	17*	9.5*	111*	39*	21*	1	LXR ag=1;hcDAF12 conf=6.0*
CCCCNC(=O)C1CCCN1C(=O)Nc1cc(Cl)cc(Cl)c1 (stereo unspecified)	1	.	-2	1	0	.	.	.	.	.
COc1cc(/C=N/O)ccc1OCc1ccccc1Cl	0	1	5	2	14*	12*	122*	38*	16*	1
O=C(CCc1nc(-c2ccccc2F)no1)NCCc1c[nH]c2ccccc12	-1	.	2	-1	-1	.	.	.	.	.
CCOc1ccc(/C=N/OCC(=O)Nc2ccc3c(c2)OCO3)cc1	-2	0	0	0	2	2	.	.	.	.
COc1cc2c(NCCCCCCO[N+](=O)[O-])ncnc2c(OC)c1OC	-1	.	-2	-4	-5	.	.	.	.	.
Nc1ccc(-c2nc3ncccc3o2)c(Cl)c1	0	5.6*	6.0*	3	18*	8.7*	108*	41*	16*	1
CC(=O)c1ccc(N=C2C(=O)Nc3ccccc32)cc1	-1	-2	-1	0	5	1	.	.	.	.
COC(=O)C1CN(CCO)CCS(=O)(=O)N1Cc1cn(Cc2ccc(C)cc2)nn1 (stereo unspecified)	-1	.	-1	-1	1	.	.	.	.	.
Cc1ccc2oc(-c3ccc(C)c(NC(=S)NC(=O)c4cccs4)c3)nc2c1	2.6*	4.7*	11*	3.9*	14*	8.6*	96*	19*	14*	1	LXR ag=1;hcDAF12 conf=8.9*
CC(C)CCNC(=O)C1CCN(S(=O)(=O)c2ccc(-n3cnnn3)cc2)CC1	-1	0	-1	0	-2	3	.	.	.	.
S=C(Nc1ccc(Cl)cc1)c1nc2ccccc2[nH]1	0	2	7.3*	4	18*	7.8*	113*	33*	16*	1	LXR ag=1;hcDAF12 conf=6.5*
COc1ccc(-c2nc3ccccc3s2)cc1NC(C)=O	0	2	9.6*	8.9*	19*	8.4*	124*	40*	16*	1	DAX1 conf=8.2*;SF1 mutant ctr=4.0*;LXR ag=1;hcDAF12 conf=7.8*
COc1cccc(/C=C/c2ccc3cccc(O)c3n2)c1	1.5*	1	9.0*	0	14*	8.7*	4	29*	24*	1	LXR ag=2;hcDAF12 conf=8.5*
CC1CCN(C(=O)COC(=O)Cn2cnc3ccccc32)CC1	0	1	0	0	3	-1	.	.	.	.
Nc1c(-c2ccccc2)cnc2c(-c3ccccc3)cnn12	1.3*	4.8*	11*	4.9*	20*	8.4*	91*	35*	11*	1	DAX1 conf=14*;SF1 mutant ctr=3.6*;LXR ag=2;hcDAF12 conf=9.3*
CCCCCc1nc2c(=O)n(C)c3ccccc3c2o1	-1	-1	0	0	4	7	.	.	.	.
Cc1nc(C(F)(F)F)ccc1C(=O)N1CCC(C)(C(=O)O)C1 (stereo unspecified)	-1	.	0	0	2	-1	.	.	.	.
Cc1ccc(Nc2ncccc2C(N)=O)cc1[N+](=O)[O-]	0	3	3	2	16*	10*	100*	27*	14*	1

Screening data (PubChem BioAssay)
